Test results from the supplement of paper PMC12636033.
± gives the standard deviation of the averaged measurements. Over roughly 33,000 sequences, “E-score (rank enrichment, -0.5 to 0.5)” has its median near -0.0075; the highest 2% begin near 0.23. The sample as a whole holds a higher share of the highest values than the screen did.

Each sequence was assayed on WT Max(13-93) synthetic (M65Nle) (assay: PBM 8-mer E-score (E-score (rank enrichment, -0.5 to 0.5)); higher = stronger preferential binding).
Experimental: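 Protein binding microarray (universal PBM chip covering all 10-mers in fixed probe flanks) with chemically synthesized human Max(13-93) bHLH-LZ analogs (not full-length Max) bearing noncanonical residues (hArg, Tha, Aib, Nle at 65) and aromatic Cys staples. Read-out per 8-mer (and its reverse complement): E-score (rank-based enrichment, -0.5 to 0.5) and Z-score of median probe intensity.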
For GTGTGCTA, the “PBM 8-mer E-score” value was 0.0416 ± 0.009. GCGATGTA was tested, and the “PBM 8-mer E-score” value was -0.0179 ± 0.03. For ATCGTCTC, the “PBM 8-mer E-score” value was -0.00218 ± 0.023. ACACTTAT was tested, and the “PBM 8-mer E-score” value was 0.0681 ± 0.02. CAGCGGGA was tested, and the “PBM 8-mer E-score” value was -0.165 ± 0.016. CGCGGGGA was tested, and the “PBM 8-mer E-score” value was -0.172 ± 0.12. CATTATCA was tested, and the “PBM 8-mer E-score” value was 0.242 ± 0.09. In the case of CCTCACAC, the “PBM 8-mer E-score” value is reported as -0.0382 ± 0.027. GCGCTAAC was tested, and the “PBM 8-mer E-score” value was -0.0628 ± 0.026. ACAAACAA was tested, and the “PBM 8-mer E-score” value was 0.112 ± 0.0055. For GCTACTTA, the “PBM 8-mer E-score” value was 0.0733 ± 0.061. With AGAATAAG the “PBM 8-mer E-score” value was -0.0395 ± 0.13. ACGTGTAG was tested, and the “PBM 8-mer E-score” value was 0.1905 ± 0.0018. ACGTGCGG was tested, and the “PBM 8-mer E-score” value was 0.254 ± 0.056. TACACAAA was tested, and the “PBM 8-mer E-score” value was 0.0928 ± 0.018. In the case of ACGTGGGG, the “PBM 8-mer E-score” value is reported as 0.164 ± 0.08. In the case of CGACCAGC, the “PBM 8-mer E-score” value is reported as -0.0396 ± 0.11. AAGTGTCT was tested, and the “PBM 8-mer E-score” value was -0.104 ± 0.07. For GCATAACC, the “PBM 8-mer E-score” value was -0.0331 ± 0.022. With GAGCGCTA the “PBM 8-mer E-score” value was -0.0703 ± 0.047. With GTGAAACA the “PBM 8-mer E-score” value was 0.0563 ± 0.012. For CTGCTAAC, the “PBM 8-mer E-score” value was -0.118 ± 0.073. For AATGTGGG, the “PBM 8-mer E-score” value was 0.18 ± 0.032. With AATATAAT the “PBM 8-mer E-score” value was 0.156 ± 0.023. With ACGTCCCC the “PBM 8-mer E-score” value was 0.0319 ± 0.084. For CAAAAAGC, the “PBM 8-mer E-score” value was -0.0124 ± 0.093. With ATATTACA the “PBM 8-mer E-score” value was 0.197 ± 0.017. In the case of CTAACTAC, the “PBM 8-mer E-score” value is reported as -0.0993 ± 0.059. GCACAGGC was tested, and the “PBM 8-mer E-score” value was -0.146 ± 0.038. For CCGGCACG, the “PBM 8-mer E-score” value was -0.00989 ± 0.099. CAGCGTGC was tested, and the “PBM 8-mer E-score” value was 0.191 ± 0.014. In the case of AAAATACA, the “PBM 8-mer E-score” value is reported as 0.0792 ± 0.0013. CCACTTAG was tested, and the “PBM 8-mer E-score” value was 0.00666 ± 0.08. With ACGCACAT the “PBM 8-mer E-score” value was 0.267 ± 0.02. With AATGTGTA the “PBM 8-mer E-score” value was 0.167 ± 0.021. TGAGCTCA was tested, and the “PBM 8-mer E-score” value was -0.206 ± 0.065. In the case of CACCCTCC, the “PBM 8-mer E-score” value is reported as 0.202 ± 0.054. GACAACGC was tested, and the “PBM 8-mer E-score” value was 0.1 ± 0.061. With AACGTAAT the “PBM 8-mer E-score” value was 0.248 ± 0.037. With CATACATG the “PBM 8-mer E-score” value was 0.245 ± 0.026. With CAGATTGG the “PBM 8-mer E-score” value was -0.114 ± 0.072. For GTATATTA, the “PBM 8-mer E-score” value was 0.226 ± 0.027. AAACACGT was tested, and the “PBM 8-mer E-score” value was 0.329 ± 0.093. In the case of AATAATTC, the “PBM 8-mer E-score” value is reported as 0.0855 ± 0.084. With ATAACAAT the “PBM 8-mer E-score” value was 0.168 ± 0.0023. In the case of AGTGTGTA, the “PBM 8-mer E-score” value is reported as 0.101 ± 0.012. With GTTCTCGA the “PBM 8-mer E-score” value was 0.0864 ± 0.12. CAATTATA was tested, and the “PBM 8-mer E-score” value was 0.137 ± 0.059. In the case of GCATGCAA, the “PBM 8-mer E-score” value is reported as 0.257 ± 0.029. For GTAATGTA, the “PBM 8-mer E-score” value was 0.0754 ± 0.18. With ACATCACG the “PBM 8-mer E-score” value was 0.0554 ± 0.057. With ACATAAAG the “PBM 8-mer E-score” value was 0.197 ± 0.04. With ATCATGAG the “PBM 8-mer E-score” value was 0.058 ± 0.031. For ATGCGCAA, the “PBM 8-mer E-score” value was 0.1417 ± 0.00042. GCATGGCC was tested, and the “PBM 8-mer E-score” value was 0.0853 ± 0.066. For CCATACAG, the “PBM 8-mer E-score” value was -0.026 ± 0.18. AGCACGCA was tested, and the “PBM 8-mer E-score” value was -5e-06 ± 0.0011. For ATAAATAT, the “PBM 8-mer E-score” value was 0.267 ± 0.0039. CCTGATGA was tested, and the “PBM 8-mer E-score” value was -0.114 ± 0.085. For AATGATAG, the “PBM 8-mer E-score” value was 0.166 ± 0.08. In the case of TCAAACCA, the “PBM 8-mer E-score” value is reported as 0.172 ± 0.063. In the case of CATACAAC, the “PBM 8-mer E-score” value is reported as 0.162 ± 0.012. For GCACGTGA, the “PBM 8-mer E-score” value was 0.4391 ± 0.0016. GCACGTCC was tested, and the “PBM 8-mer E-score” value was -0.0119 ± 0.016. For AACGAGAT, the “PBM 8-mer E-score” value was -0.133 ± 0.092. With AGACGTGC the “PBM 8-mer E-score” value was -0.0899 ± 0.02. In the case of TGTAAAAA, the “PBM 8-mer E-score” value is reported as 0.248 ± 0.099. In the case of ATGAACCA, the “PBM 8-mer E-score” value is reported as 0.145 ± 0.06. With ACACGCGT the “PBM 8-mer E-score” value was 0.325 ± 0.013. With ACGTGTTC the “PBM 8-mer E-score” value was 0.278 ± 0.11. For TCAACTCA, the “PBM 8-mer E-score” value was -0.088 ± 0.024. With ACCCCGTG the “PBM 8-mer E-score” value was 0.0605 ± 0.035. With ACATATAG the “PBM 8-mer E-score” value was 0.0953 ± 0.059. For GACGTGAA, the “PBM 8-mer E-score” value was -0.138 ± 0.057. With CTTGCAGC the “PBM 8-mer E-score” value was -0.155 ± 0.06. In the case of ACATCGCC, the “PBM 8-mer E-score” value is reported as 0.0533 ± 0.012. CTATGTTA was tested, and the “PBM 8-mer E-score” value was 0.16 ± 0.052. In the case of AAAACATT, the “PBM 8-mer E-score” value is reported as 0.147 ± 0.033. For CGAGATGA, the “PBM 8-mer E-score” value was -0.159 ± 0.091. In the case of GACATGTA, the “PBM 8-mer E-score” value is reported as 0.273 ± 0.035. With ATCTAATG the “PBM 8-mer E-score” value was -0.0696 ± 0.071. In the case of ACATCATG, the “PBM 8-mer E-score” value is reported as -0.0233 ± 0.006. CAATCACA was tested, and the “PBM 8-mer E-score” value was 0.247 ± 0.019. For CATCATAA, the “PBM 8-mer E-score” value was 0.168 ± 0.045. In the case of ATATTAAT, the “PBM 8-mer E-score” value is reported as 0.274 ± 0.059. For AATCACGC, the “PBM 8-mer E-score” value was 0.188 ± 0.042.
